Assay outcomes deposited in PubChem by National Center for Advancing Translational Sciences (NCATS).
Pol iota inh = DNA polymerase iota (human) inhibition. Q9UNA4. Pol iota fluorescent replication assay, 10 min. Potency, µM (doses to about 115 µM), for inactives: top-dose activity, negative = inhibition, most hits filed as inhibitors. actives 1% (n = 390,000). AID 588590; also: potency is read from the fitted curve at half-maximal effect
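Pol iota at 10 nM preincubated 15 min with compounds at room temperature; reaction started with fluorescent substrate, 50 nM final. Fluorescence read kinetically at 0 and 10 min; buffer-only wells as negative control.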
Pol eta inh-1 = inhibitors of human DNA polymerase eta | Q9Y253 | recombinant Pol eta, fluorescent DNA replication assay | Potency, µM (titrated, usually from 114 µM), inactives show top-dose activity change, negative = inhibition, most hits filed as inhibitors | actives 1.2% (n = 390,000); also: potency is read from the fitted curve at half-maximal effect; % is scaled to controls: 0 for no effect and ±100 for the full control effect
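Pol eta (10 nM) was preincubated with compounds for 15 min at room temperature, after which fluorescent replication substrate (50 nM final) was added to start the reaction. Fluorescence was read kinetically at 0 and 10 min.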
Pol kappa inh-1 = DNA polymerase kappa (human) inhibition. purified Pol kappa, fluorescent DNA synthesis assay, 10 min. Potency, µM (top dose mostly 107 µM), for inactives: at the top dose activity, negative = inhibition, usual class: inhibitors. actives 0.53% (n = 400,000). AID 588579; also: potency is read from the fitted curve at half-maximal effect; % is scaled to controls: 0 for no effect and ±100 for the full control effect
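Enzyme at 10 nM met test compounds for 15 min at room temperature. Substrate addition (50 nM final) began the reaction, which was monitored by fluorescence at 0 and 10 min.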
PI5P4Ka inh = blocks human PI5P4K alpha kinase activity | P48426 | actives 1.2% (n = 330,000) | PI5P4Kalpha enzyme, ADP-Glo luminescence, 60 min; active compounds read low | max response, % | AID 652105; active = max response of -50% or lower; inconclusive = between -30% and -50%; inactive = -30% or higher; also: value at the top dose of about 77 µM; % is scaled to controls: 0 for no effect and ±100 for the full control effect
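Human PI5P4Kalpha with substrate in 0.038 M HEPES pH 7.4, 0.28 mM EGTA, 0.1% CHAPS, 5% DMSO; reaction started with 5 microM ATP (final), 60 min at room temperature. ADP formed read by ADP-Glo luminescence.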
WRN helicase inh = inhibitors of human WRN helicase; Q14191; actives 0.46% (n = 360,000); WRN helicase unwinding, fluorescent forked duplex, kinetic; Potency, µM (doses to about 114 µM), for the others: at the highest dose activity change, negative = inhibition, usual class: inhibitors; also: potency is read from the fitted curve at half-maximal effect; % is scaled to controls: 0 for no effect and ±100 for the full control effect; nearly all actives have a fitted effect of over 55% in size
Target sequence (Q14191 whole entry, looked up): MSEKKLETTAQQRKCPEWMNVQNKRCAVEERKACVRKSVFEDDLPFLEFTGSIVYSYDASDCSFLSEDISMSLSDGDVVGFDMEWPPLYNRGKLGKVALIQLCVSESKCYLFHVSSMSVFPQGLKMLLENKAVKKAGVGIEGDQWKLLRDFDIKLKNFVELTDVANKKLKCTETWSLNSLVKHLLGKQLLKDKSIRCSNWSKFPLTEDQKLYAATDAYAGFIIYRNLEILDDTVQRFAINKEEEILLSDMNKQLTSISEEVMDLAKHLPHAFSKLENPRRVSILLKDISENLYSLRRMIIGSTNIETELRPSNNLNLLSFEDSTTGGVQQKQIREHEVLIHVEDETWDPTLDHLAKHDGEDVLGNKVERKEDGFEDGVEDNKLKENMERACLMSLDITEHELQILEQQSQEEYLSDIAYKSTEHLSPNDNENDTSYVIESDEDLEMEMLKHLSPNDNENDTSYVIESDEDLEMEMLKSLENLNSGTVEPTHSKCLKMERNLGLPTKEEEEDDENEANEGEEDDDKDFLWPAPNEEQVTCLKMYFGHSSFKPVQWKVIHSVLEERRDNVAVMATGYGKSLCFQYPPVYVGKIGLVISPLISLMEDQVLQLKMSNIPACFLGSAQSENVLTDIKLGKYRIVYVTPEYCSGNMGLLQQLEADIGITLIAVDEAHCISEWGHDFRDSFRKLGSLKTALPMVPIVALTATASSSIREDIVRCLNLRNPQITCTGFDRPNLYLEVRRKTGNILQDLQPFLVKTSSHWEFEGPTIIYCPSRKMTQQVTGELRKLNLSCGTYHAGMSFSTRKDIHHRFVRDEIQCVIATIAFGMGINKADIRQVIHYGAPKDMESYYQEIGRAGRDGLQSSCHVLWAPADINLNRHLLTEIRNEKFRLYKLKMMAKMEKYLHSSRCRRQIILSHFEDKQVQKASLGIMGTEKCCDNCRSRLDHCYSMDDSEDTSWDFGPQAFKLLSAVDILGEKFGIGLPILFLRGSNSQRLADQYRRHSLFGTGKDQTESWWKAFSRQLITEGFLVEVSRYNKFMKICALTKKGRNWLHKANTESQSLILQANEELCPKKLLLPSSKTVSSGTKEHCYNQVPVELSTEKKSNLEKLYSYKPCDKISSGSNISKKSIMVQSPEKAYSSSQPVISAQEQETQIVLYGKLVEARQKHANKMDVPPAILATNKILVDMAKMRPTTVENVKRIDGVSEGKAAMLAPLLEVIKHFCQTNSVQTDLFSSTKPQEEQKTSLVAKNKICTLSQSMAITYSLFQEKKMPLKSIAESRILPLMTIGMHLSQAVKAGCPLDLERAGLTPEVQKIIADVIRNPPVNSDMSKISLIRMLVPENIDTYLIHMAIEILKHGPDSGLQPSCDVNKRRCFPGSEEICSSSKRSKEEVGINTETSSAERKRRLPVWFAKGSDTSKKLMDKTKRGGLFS
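Primary qHTS, 1536-well format. 20 nM WRN + compound, 15 min RT; start with 100 nM forked fluorophore/quencher duplex, 2 mM ATP (final); kinetic read ex 525/em 598 nm.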
POLB inh = DNA polymerase beta (human) inhibition. P06746. Pol beta primer extension/strand displacement, fluorescence kinetic. Potency, µM (doses to about 114 µM), without a hit: at the top dose activity change, negative = inhibition, hits mostly inhibitors. actives 1.3% (n = 340,000); also: potency is read from the fitted curve at half-maximal effect; % is scaled to controls: 0 for no effect and ±100 for the full control effect
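Reaction started by 50 nM substrate onto compound-treated Pol beta (10 nM, 15 min preincubation, room temperature); plates read at 0 min and 10 min. Normalized concentration-effect data fitted by four-parameter Hill equation.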
PGK validate = validation of Trypanosoma brucei phosphoglycerate kinase inhibitors; shares compounds with Pol kappa inh-1; TbPGK coupled GAPDH assay, Kinase-Glo luminescence; Potency, µM (series often up to 57.5 µM), without a hit: top-dose activity change, negative = inhibition, actives largely listed as inhibitors; actives 79% (n = 500); AID 686980; also: potency is read from the fitted curve at half-maximal effect; % is scaled to controls: 0 for no effect and ±100 for the full control effect; nearly all actives have a fitted effect of over 65% in size
Pol iota confirm = Inhibitors of human DNA polymerase iota, confirmation; Potency, µM, most hits filed as inhibitors; actives 77% (n = 1,500); Pol iota primer extension, TAMRA/BHQ fluorescence; shares compounds with Pol kappa inh-1; also: potency is read from the fitted curve at half-maximal effect
GALK inh confirm = confirmation of human galactokinase (GALK) inhibitors. shares compounds with Pol eta inh-1. Potency, µM (series often up to 115 µM), without a hit: top-dose activity, negative = inhibition, actives largely listed as inhibitors. purified GALK, Kinase-Glo ATP depletion luminescence. actives 70% (n = 150). AID 2015
GALK redox cs = redox cycling activity in phenol red-HRP assay | actives 40% (n = 150) | AID 2035 | Potency, µM (highest dose often 115 µM), for inactives: at the highest dose activity change, negative = H2O2 signal, most hits filed as inhibitors | shares compounds with Pol eta inh-1 | Phenol red-HRP H2O2 redox cycling, absorbance 600 nm
HEK293 tox = counter-screen for GALK inhibitors: HEK293 cell cytotoxicity; shares compounds with Pol eta inh-1; HEK-293 viability, ATP luminescence (CellTiter-Glo), 24/48 h; Potency, µM (doses to about 46.1 µM), for the others: at the top dose activity change, negative = cytotoxicity, hits mostly inhibitors; actives 10% (n = 170); also: potency is read from the fitted curve at half-maximal effect; % is scaled to controls: 0 for no effect and ±100 for the full control effect
Pol kappa inh-2 = Pol kappa (human) inhibition, cherry-pick confirmation | shares compounds with Pol eta inh-1 | purified Pol-kappa, fluorescent strand-displacement substrate | Potency, µM, most hits filed as inhibitors | actives 76% (n = 920) | AID 720501; also: potency is read from the fitted curve at half-maximal effect
Pol eta inh-2 = confirmation of human DNA polymerase eta inhibitors; shares compounds with Pol eta inh-1; Pol eta primer extension, TAMRA/BHQ fluorescence, 10 min; Potency, µM, usual class: inhibitors; actives 64% (n = 2,600); also: potency is read from the fitted curve at half-maximal effect
* hit, by the source's call; ? = inconclusive; / = no result shown; ! = not confirmed by another sample; [ ] = another dose, or the depositor's remark. Only some compounds are listed: those with a hit (about 2.8% of all), similar ones and a draw of the others. Unless noted, calls follow the shape of the dose curve; as a rule, active = well fitted curve in the direction sought with a large enough effect; inconclusive = small, poorly fitted or top-dose-only effect, or another doubt; inactive = no such curve, though single readings can be large; an effect the other way counts as inactive or inconclusive.

SMILES	Pol iota inh	Pol eta inh-1	Pol kappa inh-1	PI5P4Ka inh	WRN helicase inh	POLB inh	Pol iota confirm	Pol eta inh-2	others
Cc1ccccc1Nc1nnc(SCC(=O)Nc2ccccc2[N+](=O)[O-])s1	106%	1%	-10%	?	-9%	0%	/	/
CCOc1cc(C(=O)N/N=C/C2CC=CCC2)cc(OCC)c1OCC (stereo unspecified)	10%	-19%	4%	0	-27%[57.1 µM]	1%	/	/
O=C1CCCCC(=O)[C@H](OC(=O)c2ccccc2)C[C@H](c2ccccc2)O1	/	/	/	1	4%	/	/	/
O=C(N/N=C/c1ccc(-c2ccc(Cl)c(C(=O)O)c2)o1)c1cc2c(ccc3ccccc32)o1	18µM*	11µM*	32µM*	-80*	20µM*	?	75*	19*
Cc1ccnc2nc(C(=O)Nc3nc(-c4ccccn4)cs3)nn12	50µM*	79µM*	?	?	?	11µM*	67*	85*
Oc1ccc2ccccc2c1C=NC12CN3CCN(CN(C3)C1)C2	20µM*	20µM*	-9%	-26	?	4%	?	?
CCn1c2ccccc2c2cc(NC(=O)COC(=O)c3cc(S(N)(=O)=O)c(Cl)cc3Cl)ccc21	21%	-17%	-18%	?	-9%	?	/	/
Cc1cc(C)nc(NN2C(=O)/C(=C/c3ccccc3)SC2=S)n1	-16%	-10%	-4%	/	7%	6%	/	/
COc1cc(C(c2c(C(=O)O)[nH]c3ccccc23)c2c(C(=O)O)[nH]c3ccccc23)ccc1OCc1ccccc1	-27%	50µM*	?	3	-16%[11.6 µM]	45µM*	?	?
COc1ccc(-c2nn(-c3ccccc3)cc2/C=C2/SC(=S)N(CCC(=O)O)C2=O)c(C)c1	?	32µM*	?	-8	-21%	32µM*	75*	?
COCCNC(=O)C1(C(F)(F)F)C/C(=C/CCO)CCCO1 (stereo unspecified)	?	/	11%	/	/	/	/	/
O=C(N/N=C/c1ccc2c(c1)OCO2)c1ccc2c(c1)OCCO2	-7%	-25%	1%	0	-22%[57.1 µM]	-1%	/	/
O=C(O)CCCCCN1C(=O)/C(=C/c2cn(-c3ccccc3)nc2-c2cccs2)SC1=S	?	?	?	-9	?	/	34*	/	Pol kappa inh-2=?
COC1=CC(=O)c2c(ccc3ncnc(N)c23)C1=O	4µM*	4.5µM*	-6%	-23	-34%	/	4.2*	8.5*
CN(C)c1ccc(-c2cc[nH]c(=O)c2N)cc1	/	/	/	/	/	/	?	/
C[C@H](NC(=O)[C@@H]1CCCN1C(=O)OC(C)(C)C)c1ccccc1	/	/	/	3	2%	/	/	/
CN(C)S(=O)(=O)c1cc(NC(=O)COC(=O)/C=C/c2ccco2)ccc1Cl	?	25µM*	32µM*	-71*	?	?	/	67*	PGK validate=-26%
CC(C)CCNC(=O)c1ccc(Cn2c(=S)[nH]c3ccccc3c2=O)cc1	?	?	0%	1	-6%[11.6 µM]	?	?	/
Cc1ccc(/C(O)=C2\C(=O)C(=O)N(CCCN3CCOCC3)C2c2ccccc2F)cc1 (stereo unspecified)	/	-5%	/	-9	8%	/	/	/
COc1ccc(B(O)O)c(CN2CCN(C(=O)OC(C)(C)C)CC2)c1	?	-6%	-26%	-9	-9%	/	/	/	PGK validate=?
O=C1C(SCCO)=C(SCCO)C(=O)c2ccccc21	1.1µM*!	16µM*	?	-107*	79µM*	5%[57.1 µM]	24*	24*	GALK inh confirm=19µM*;GALK redox cs=11µM*;HEK293 tox=?
Cc1cc(N/N=C/c2ccc(O)cc2)nc(NS(=O)(=O)c2ccccc2)n1	?	20µM*	?	-55*	-28%[57.1 µM]	18µM*	/	?	PGK validate=5.2µM*
CCCCOc1ccc(C(=O)Nc2onc3c2CCCC3)cc1	44%	-26%	2%	/	/	1%	/	/
O=c1c(-c2c(O)cc(O)c3c(=O)cc(-c4ccc(O)cc4)oc23)c(-c2ccc(O)cc2)oc2cc(O)cc(O)c12	7.9µM*	3.5µM*	35µM*	-83*	56µM*	3.2µM*	42*	43*
O=c1c2ccccc2nc(/C=C/c2ccccc2)n1CCc1ccccc1	5%	-8%	-17%	-1	3%	12%	/	/
O=C(/C=C/c1cccs1)Nc1ccncc1	133%	15%	-3%	-2	-2%	12%	/	/
CCOC(=O)N(O)c1ccc(C=Cc2ccccc2)cc1	25µM*	13µM*	79µM*	-28	?	/	75*	?	PGK validate=9.2µM*;Pol kappa inh-2=17*
COc1ccc(NC(=O)C2CCN(S(=O)(=O)c3c(C)noc3/C=C/c3ccco3)CC2)cc1	?	32µM*	?	/	/	25µM*	24*	27*	PGK validate=10µM*;Pol kappa inh-2=12*
